Compound activity deposited in PubChem BioAssay by National Center for Advancing Translational Sciences (NCATS).
The list is not random: actives were taken first. Their share in the collection is about 19%.
SW480 rerep: induces DNA re-replication in SW480 colon adenocarcinoma cells; Potency, µM (series often up to 46.1 µM), without a hit: top-dose re-replication activation, actives largely listed as activators; hit rate 1.8% among 340,000; SW480 DNA re-replication, Hoechst DNA content imaging, 48 h; note: potency is the fitted concentration of half-maximal effect; % of control where 0% means no effect; nearly all actives have a fitted effect of over 55% in size
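Image-based read-out: total Hoechst fluorescence of nuclei (405 nm excitation, 500-530 nm emission), with hits raising the fraction of high-intensity nuclei. SW480 colon cells incubated 48 hr with compounds at 37 C.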
IL-1B inflam inh: inhibitors of inflammasome signaling (IL-1 beta secretion); THP-1 LPS/ATP IL-1B secretion, AlphaLISA, 16 h; stronger effect = lower value; activity change, % at 57.5 µM; hit rate 4.7% among 360,000; AID 743279; in the data active = activity change below about -50%; inconclusive = mostly about -30% to -49%; note: % is set by controls: 0 for no effect and ±100 for the full control effect
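THP-1 cells pretreated 1 hr with compounds (up to 57.5 uM final), then stimulated with LPS (250 ng/mL final) plus ATP (1.25 mM final); secreted IL-1B measured by AlphaLISA after 16 hr, decreased signal indicating inhibition.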
MCF10A rereplic: induces DNA re-replication in MCF 10a normal breast cells. MCF 10A DNA re-replication, Hoechst nuclear intensity, 48 h. Potency, µM (highest dose often 46.1 µM), for inactives: top-dose activity, positive = re-replication, usual class: activators. hit rate 2.9% among 350,000; note: potency is the fitted concentration of half-maximal effect; % of control where 0% means no effect; nearly all actives have a fitted effect of over 50% in size
BCR signal inh: chronic active BCR signaling inhibition; hit rate 0.05% among 340,000; Potency, µM (titrated, usually from 46.1 µM), for inactives: at the top dose activity change, negative = inhibition, most hits filed as inhibitors; ABC-DLBCL IkBa-CBG/CBR reporter, luminescence ratio, 4 h; active = well fitted inhibition curve with a large enough effect in the signal ratio, with a control signal flat, not every such curve was filed as active; inconclusive = small, poorly fitted or top-dose-only effect, or effect the other way, or a change in a side signal; the % refers to the signal ratio;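 note: potency is the fitted concentration of half-maximal effect; plate controls were basal doxycycline-induced cells for no effect and cells given 10 µM MG132 for full effect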
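TMD8 ABC-DLBCL cells carrying doxycycline-inducible green luciferase fused to IkappaBalpha plus unfused red luciferase were exposed to compounds (up to 46 uM) for 4 hrs at 37C. Activity came from the overlap-corrected green/red luminescence ratio.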
TDP1 cell CPT: growth inhibition of DT40 Tdp1-/-;hTDP1 cells with camptothecin (screen for TDP1 inhibitors); chicken DT40 Tdp1-/-;hTDP1 cells + 20 nM CPT, ATP luminescence, 48 h; Potency, µM (series often up to 46.2 µM), for the others: top-dose activity change, negative = growth inhibition, usual class: inhibitors; hit rate 12% among 420,000; AID 686979; note: potency is the fitted concentration of half-maximal effect; % is set by controls: 0 for no effect and ±100 for the full control effect; nearly all actives have a fitted effect of over 55% in size
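Cell growth measured by CellTiter-Glo luminescence after a minimum 48 h, 37 C compound exposure with 20 nM CPT in Tdp1-knockout DT40 cells stably expressing hTDP1, seeded 400/well; qHTS titration format.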
DT40 TDP1 no CPT: qHTS for Inhibitors of human tyrosyl-DNA phosphodiesterase 1 (TDP1): qHTS in cells in absence of CPT | hit rate 15% among 420,000 | Potency, µM (titrated, usually from 46.2 µM), for inactives: top-dose activity change, negative = growth inhibition, hits mostly inhibitors | AID 686978, 2013 | DT40 Tdp1-/- hTDP1 cells, no CPT, ATP luminescence, 48 h; note: potency is the fitted concentration of half-maximal effect; % is set by controls: 0 for no effect and ±100 for the full control effect; nearly all actives have a fitted effect of over 55% in size
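Chicken DT40 Tdp1-/- cells complemented with human TDP1, screened without camptothecin (DMSO vehicle only), 400 cells/well. Compounds pin-transferred, cells incubated at 37 °C for at least 48 hr. Growth read as ATP-dependent luminescence (CellTiter-Glo, 30 min at RT).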
* hit, by the source's call; ? = inconclusive; . = not tested or not shown; [ ] = remark or other dose. Unless noted, calls come from the whole dose curve; as a rule, active = well fitted curve in the direction sought with a large enough effect; inconclusive = small, poorly fitted or top-dose-only effect, or another doubt; inactive = no such curve, though single readings can be large; an effect the other way counts as inactive or inconclusive.

SMILES | SW480 rerep | IL-1B inflam inh | MCF10A rereplic | BCR signal inh | TDP1 cell CPT | DT40 TDP1 no CPT
Cc1ccc2c(c1)C1CN(C)CCC1N2C(=O)COc1ccc(N(C)C(=O)C(C)(C)C)cc1 (configuration not stated) | -1% | -76* | 16% | 5% | ? | 18µM*
Brc1ccc2[nH]cc(C=NN3CCCCCC3)c2c1 | -1% | 7 | -2% | . | 23µM* | 13µM*
Cc1cccc(C(C)c2cnc[nH]2)c1C (configuration not stated) | . | . | . | . | 27µM* | ?
CCCC(=O)NC1=C(N2CC2)C(=O)C(NC(=O)CCC)=C(N2CC2)C1=O | 2.3µM* | 2 | ? | . | 0.82µM* | 1.6µM*
COc1ccc(C)cc1NC(=O)N(Cc1ccc2c(c1)OCO2)C1CCN(Cc2ccccc2)CC1 | . | . | . | . | ? | 5.2µM*
CN1C(=O)C(C2c3ccccc3C(=O)N2Cc2ccccc2)C(=O)N(C)C1=O (configuration not stated) | 1% | 53 | -13% | 10% | 4% | 10%
C[C@@H]1CN([C@H](C)CO)C(=O)c2c(c3ccccc3n2C)-c2ccccc2CO[C@H]1CN(C)C(=O)Cc1ccccc1 | . | -5 | . | . | 23µM* | 13µM*
COC(=O)C1=C(c2cccc(OCc3ccccc3)c2)C[C@@H]2CC[C@H]1N2C(=O)NCc1ccccc1 | 2% | -17 | 9% | -6% | ? | ?
CC1=CC2OC3CC4OC(=O)C=CC=CC(C(C)O)OCC(O)C5(C)OC5C(=O)OCC2(CC1O)C4(C)C31CO1 (configuration not stated) | 15% | -117* | 16% | . | 0.092µM* | 0.15µM*
CC(C)(COC(=O)C(c1ccccc1)c1ccccc1)CN1CCOCC1 | 12% | -7 | ? | . | ? | 21µM*
Cc1ccc(OCC(=O)NCCN2CCN(C(=O)COc3ccc(C)cc3)CC2)cc1 | -5% | -19 | -23% | 2% | -7% | -21%
CC(C)(C)n1nnnc1C(CCc1ccccc1)N1CCC(n2c(=O)[nH]c3ccccc32)CC1 (configuration not stated) | . | ? | . | . | 13µM* | 13µM*
COc1ccccc1CCNC(=O)CCC(=O)N1CC2C[C@@H](C1)Cn1c2cccc1=O | -1% | -13 | -4% | -10% | -6% | -8%
COC1CC(=C(c2cccs2)c2cccs2)C[N+](C)(C)C1 (configuration not stated) | -3% | . | 2% | . | ? | ?
Cc1cccc(C)c1NC(=O)CN1CCCC1=O | . | . | . | . | -2% | -8%
COc1ccc(NC(c2ccccc2)P(=O)(Oc2ccccc2)Oc2ccccc2)cc1 (configuration not stated) | -3% | -3 | 4% | -10% | -14% | -26%
O=[N+]([O-])c1ccc(Nc2ccccc2)cc1 | -10% | 3 | 2% | 0% | ? | -20%
Cc1cc(N2CCNCC2)nc2ccccc12 | 8% | -63* | ? | -29% | -9% | ?
Cn1c(=O)c2c(-c3ccccc3)n3c(c2n(C)c1=O)C(c1cc(Cl)ccc1O)Nc1ccccc1-3 (configuration not stated) | . | . | . | . | 9.2µM* | 15µM*
CC(C)c1ccc(OCC(=O)N2CCN(CCc3ccccn3)CC2)cc1 | . | . | . | . | -28% | ?
Cc1cc(Oc2cc(NN3CCCCC3)c([N+](=O)[O-])cc2[N+](=O)[O-])ccc1[N+](=O)[O-] | -1%[9.22 µM] | 0 | -18% | 12% | ? | ?
COc1ccc(-n2c(/C=C/c3cccc(F)c3)nc3ccccc3c2=O)c(OC)c1 | -16% | 7 | 5% | ? | 13µM* | ?
Fc1ccccc1-c1n[nH]c(=S)n1Cc1ccccc1 | ? | 12 | -9% | 3% | 1% | 2%
Cc1ccc(C)c(N2CCN(C(=O)c3cccn4c(=O)c5ccccc5nc34)CC2)c1 | . | . | . | -1% | ? | ?
COc1ccc(/C=N\NC(=O)c2cccc(F)c2)cc1COc1ccccc1 | 1.5µM* | 78 | ? | . | 0.82µM* | 0.65µM*
COc1ccc2[nH]c(=O)c3c(c2c1)OC(C)(C)C=C3 | 3% | -106* | ? | ? | 15µM* | 15µM*
CC(=NCCO)c1c(O)n(C2CCCCC2)c(=O)[nH]c1=O | 2% | 20 | -2% | -3% | -15% | -15%
O=C1NC(=S)NC(=O)C1=Cc1ccc(OCC(=O)N2CCCC2)cc1 | -2% | 18 | 5% | 4% | -14% | 19%
O=C(C1CCN(S(=O)(=O)c2ccc(Br)s2)CC1)N1CCN(c2ccc(F)cc2)CC1 | . | . | . | . | ? | 21µM*
